PubChem BioAssay AID485350 (ICCB-Longwood Screening Facility, Harvard Medical School, 2010)
Where “and” joins values, the source holds several entries; their conditions need not be identical. Equal values may be shown once. The campaign covered roughly 84,000 compounds. About 95 (0.1%) were called active. The full list was thinned out, with actives kept by preference. Unmarked numbers belong to inactive results. Cut-off read from the data, not from the text of the source: active = inhibition above about 25% (passing the limit was not always enough); inactive = the rest.

Tested on: BasE (2,3-dihydroxybenzoate-AMP ligase), Acinetobacter baumannii ATCC 17978
Assay: inhibitors of A. baumannii BasE – biochemical, Acinetobacter baumannii ATCC 17978, fluorescence polarization, primary screen (AID 485350);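 note: 0% = negative plate control signal and 100% = positive plate control signal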
Details: purified BasE, fluorescence polarization binding displacement; stronger effect = higher value; concentration not given here

| Structure (SMILES) | inhibition |
| --- | --- |
| OCC1OC(Oc2ccc3cc(Br)ccc3c2)C(O)C(O)C1O (centres undefined) | -1.6% |
| CC(Oc1ccc(F)cc1)C(=O)O (centres undefined) | -0.06% |
| CCOC(=O)c1c(C)oc2ncnc(N(C)Cc3ccccc3)c12 | 1.14% |
| CCN(CC)CC(O)Cn1c(=O)n(CC(O)CN(CC)CC)c(=O)n(CC(O)CN(CC)CC)c1=O (centres undefined) | -0.02% |
| O=S(=O)(NCc1ccc2c(c1)OCO2)c1cccc2nsnc12 | 0.67% |
| CC(C)CN(CC(C)C)C(=O)C1CCN(S(=O)(=O)c2cccc3nsnc23)CC1 | -0.22% |
| O=C1CCC2(C(=O)OCCCn3c(=O)[nH]c4ccccc43)Sc3ccccc3N12 (centres undefined) | 1.34% |
| Cc1ccc(N=C2C(=O)N(CN3CCCC(C)C3)c3ccccc32)cc1 (centres undefined) | 0.38% |
| FC(F)Oc1ccc(-c2csc(=Nc3cccnc3)n2C2CC2)cc1 | 3.62% |
| COc1ccc(-n2c(-c3ccc(Cl)cc3)cnc2SCc2nccn2C)cc1 | -1.16% |
| CC(=O)NCc1ccc(-c2csc(CC(=O)Nc3ccc(C)cc3C)n2)o1 | 0.82% |
| O=C(CSc1cccc[n+]1[O-])c1cc2c3c(c1)CC(=O)N3CCC2 | 1.79% |
| O=c1c(OCCc2ccccc2)c(-c2ccco2)oc2ccccc12 | 5.62% |
| CC1CN(C(=O)Cn2nc(-c3cccc(-n4cccc4)c3)oc2=O)CC(C)O1 (centres undefined) | -1.31% |
| Cc1cc(C)n(-c2ccc(Cl)c(C(=O)OCC(=O)NCc3ccco3)n2)n1 | 1.59% |
| Cc1ccccc1Nc1nc(N)nc(CNCc2ccccc2)n1 | 5.66% |
| Cc1nn2cnnc2c(C)c1CCC(=O)NCCCc1ccccc1 | -4.03% |
| COC(=O)c1ccc(/C=N/O)cc1 | 1.3% |
| CCc1c(C)c(C#N)c2nc3ccccc3n2c1N1CCN(Cc2cc(Cl)ccc2OC)CC1 | 0.68% |
| S=c1[nH]nc(-c2ccncc2)n1/N=C/c1cccnc1 | -0.5% and 1.06% |
| CCn1cnc2c(=O)oc3ccc(S(=O)(=O)N4CCN(c5cc(Cl)ccc5C)CC4)cc3c21 | 2.98% |
| CCOc1ccc(-n2cc(C(=O)N3CCN(c4ccccc4OC)CC3)c3cc(OC)c(OC)cc3c2=O)cc1 | 0.29% |
| OC(CN1CCCCC1)CN1c2ccccc2Sc2ccccc21 (centres undefined) | -0.28% |
| CCOCCCNc1nc2ccccc2nc1NS(=O)(=O)c1cccc2nsnc12 | 0.69% |
| Cc1cc(/C=N/N2C(=O)c3ccccc3C2=O)cc(C)c1O | 0.22% |
| Cc1oc(-c2cccc(Cl)c2)nc1CN1CCCC(C(=O)N2CCN(c3cccc(Cl)c3)CC2)C1 (centres undefined) | -0.15% |

| Structure (SMILES) | inhibition |
| --- | --- |
| Cc1cc(C(=O)OCc2cc(=O)oc3cc4c(cc23)CCC4)c(C)o1 | -0.6% |
| Cc1cc2nc(N(C)C)c3ccccc3n2n1 | 2.28% |
| CCN(CC)Cc1cc(C(=O)O)co1 | -4.35% |
| COc1cccc(-c2noc(COC(=O)c3ccccc3-c3ccccc3C#N)n2)c1 | 1.11% |
| Cc1cccc(C(=O)NCC(=O)NN)c1 | 0.12% |
| COC(=O)C(NC(=O)c1ccc(Cl)cc1)C(F)(F)F (centres undefined) | 7.11% |
| CCOC(=O)Cn1c(=O)c(=O)n(C)c2c1c(C)nn2-c1ccccc1 | -0.65% |
| Cc1cc(C(=O)OCC(=O)c2cc(C)n(-c3ccc(Cl)cc3)c2C)no1 | 1.57% |
| CCN(Cc1ccccc1)C(=O)c1cccc(N2C(=O)CCC2=O)c1 | 1.51% |
| CCOC(=O)c1c(-c2ccco2)csc1NC(=O)COC(=O)Cn1[nH]c(=O)c2ccccc2c1=O | 3.28% |
| O=C(O)c1cccnc1SCc1cc(=O)n2cc(Br)ccc2n1 | 1.25% |
| CNC(=O)c1ccc(N2CCOc3ccc(Cl)cc32)s1 | -0.32% |
| CCCCn1c(N)c(N(C(=O)c2ccc(Cl)c(Cl)c2)C2CCCC2)c(=O)[nH]c1=O | 2.21% |
| O=C(CCC1CC(=O)OC1c1ccccc1)Nc1nccs1 (centres undefined) | 0.54% |
| C/C(=N/NC(=O)CCc1ccccc1)C1CC1 | 2.92% |
| CCOc1cc(C(=O)CCC(=O)O)ccc1O | 0.21% |
| Cc1ccccc1Nc1nc(N)nc(Cn2cc(Br)ccc2=O)n1 | 2.02% |
| CC(C)[C@H](NC(=O)C1CCCCC1)c1nc2ccccc2[nH]1 | -0.24% |
| O=C1Cc2ccccc2C(=O)N1Cc1ccccn1 | 4.89% |
| Cc1c(CCC(C)C)c(NCCN2CCOCC2)n2c(nc3ccccc32)c1C#N | 2.4% |
| COc1ccc(CNn2cnnc2SCc2ccc(F)cc2)cc1OC | -1.54% |
| COCC(C)NC(=O)Nc1c[nH]c2ccccc12 (centres undefined) | -1.24% |
| C=CCN(S(=O)(=O)c1ccc(Cl)cc1)S(=O)(=O)c1ccccc1OC | 5.47% |
| O=C(NCCSc1ncc(-c2ccccc2)[nH]1)c1ccco1 | -0.84% |
| COc1ccccc1NC(=O)c1ccc(N2CC3CC(C2)c2cccc(=O)n2C3)c(NC(=O)c2cccnc2)c1 (centres undefined) | -1.5% |
| CCCCN(C)S(=O)(=O)c1ccc2c(c1)CCN2C(=O)CCC(=O)O | 1.97% |

| Structure (SMILES) | inhibition |
| --- | --- |
| CCOC(=O)c1sc(=NC(C)=O)n(C)c1C | -1.69% |
| CN(C)S(=O)(=O)c1ccc(C(=O)OCC(=O)N2CCCCC2)cc1 | 0.92% |
| C=CCn1c(CCSCc2ccc(OC)cc2)n[nH]c1=S | -0.73% |
| Cc1ccc(S(=O)(=O)Nc2nc(O)c(C3=c4ccccc4=NC3=O)s2)cc1 | 2.18% |
| CN(C)CCN=c1cc(-c2ccccc2)oc2ccc(Cl)cc12 | -2.16% |
| Cc1ccc(N2C(=O)CCC(C(=O)OCc3nnc(-c4ccccc4)o3)C2c2cccs2)cc1 (centres undefined) | 1.51% |
| Cc1cc(C)n(-c2ccc(C(=O)OCC(=O)C(C)(C)C)cc2)n1 | -0.47% |
| CCCN(CCC)Cc1ccc(CNc2nc(-c3ccc(OC)cc3)no2)o1 | -0.49% |
| C=CCN(CC=C)C(=O)CSc1nnc2c3ccccc3n(C)c2n1 | 4.82% |
| COc1ccc(-c2noc(C3CCN(C(=O)OC(C)(C)C)CC3)c2C(=O)O)cc1 | 1.39% |
| O=C(CSc1ncnc2c1nnn2Cc1ccc(F)cc1)NC1CCCC1 | -1.58% |
| O=C1Nc2ccccc2OC1CC(=O)N1CCN(Cc2ccc3c(c2)OCO3)CC1 (centres undefined) | -0.54% |
| O=C(OCC(=O)N1CCOCC1)c1ccc(Cl)cc1 | 0.53% |
| Cc1ccc(S(=O)(=O)N(C)CC(=O)O)cc1 | 0.19% |
| CCN1C(=O)/C(=C/N(C(C)=O)c2ccccc2)OC1=S | 1.08% |
| CCC(CO)n1c(SCC(=O)Nc2ccc(C)c(C)c2)nc2cc(OC)c(OC)cc2c1=O (centres undefined) | 1.28% |
| CCSc1nnc(CNc2ccc(F)cc2)n1-c1ccc(C)cc1 | 1.16% |
| Cc1ccsc1C(=O)OCc1nc2sc3c(c2c(=O)[nH]1)CCCC3 | -0.18% |
| CCOC(=O)C1=C(CN2CCn3cccc3C2C)NC(=O)NC1c1ccc(Cl)cc1 (centres undefined) | -0.37% |
| CCN(Cc1ccc2c(c1)OCCO2)C(=O)c1ccc(-n2cccn2)cc1 | -0.56% |
| CC1CN(CC(=O)Nc2ccccc2C(C)C)CC(C)O1 (centres undefined) | -1.49% |
| C(=C\c1ccccc1)/CNCCCN1CCOCC1 | 0.89% |
| C=CCN1C(=O)S/C(=C\c2ccc(OCC(=O)OC)cc2)C1=O | 0.73% |
| CCc1c(C)nc2n(c1=O)C(CS(=O)(=O)c1ccc3ccccc3c1)CS2 (centres undefined) | 2.08% |
| Cc1ccc(S(=O)(=O)NC(c2ccccc2)c2nnc(-c3ccccc3)o2)cc1 (centres undefined) | -0.19% |
| COc1ccc(OCCNS(=O)(=O)Cc2ccccc2)cc1 | 3.47% |

| Structure (SMILES) | inhibition |
| --- | --- |
| CN(C(=S)NCc1ccccc1)C1CCCCC1 | 1.12% |
| Cc1csc(NC(=O)C2CCC(CNS(=O)(=O)c3cccc4nsnc34)CC2)n1 (centres undefined) | 28.5% (active) |
| CC(=O)NCCC(=O)Nc1nccs1 | -1.55% |
| COc1ccc(S(=O)(=O)N(C)CC(=O)N2CCCC2)cc1 | -1.85% |
| CC12CCC(=O)N1C(C(=O)OCc1cc(=O)n3cc(Br)ccc3n1)CS2 (centres undefined) | 3.92% |
| CCCc1nnc(SCC(=O)N2CCCc3ccccc32)n1CC | -5.47% |
| CCC(CC)=NNC(=O)c1cc(-c2ccccc2)n[nH]1 | 0.72% |
| C/C(=N\NC(=O)NC1CCCCC1)c1ccc(OC(F)F)cc1OC(F)F | 1.32% |
| Cc1ccc(NC(=O)CCn2c(=O)sc3ccccc32)cc1C | 2.16% |
| CC(Sc1nnc(N)s1)C(=O)NCCC1=CCCCC1 (centres undefined) | 2.13% |
| Cc1nc2c(cnn2C(C)C)c(C)c1CCC(=O)OC(C)C(=O)Nc1ccc(C(N)=O)cc1 (centres undefined) | -3.6% |
| O=C(c1cc(Cl)c(O)c(Cl)c1)N1CCc2ccccc2C1 | 3% |
| C=CCn1c(COc2ccccc2F)nnc1SC(C)C(=O)NC(N)=O (centres undefined) | 0.29% |
| COC(=O)c1cc(S(=O)(=O)N(CCCN2CCOCC2)C2CCN(C)CC2)cn1C | -0.33% |
| Cc1cccc(NC(=O)NCC(=O)NC2CC2)c1 | -0.65% |
| CCN(C(=O)COc1ccc(Cl)cc1C)c1ccccc1 | 0.83% |
| O=C(N/N=C/c1cccnc1)c1ccc(CN2CCOCC2)cc1 | 1.66% |
| COc1ccc(-n2cc3c(c(C#N)c2=N)CC(C)(C)CC3=O)c(OC)c1 | -12.9% |
| CN(CC(=O)Nc1ccccc1Cl)Cn1nc(-c2ccco2)oc1=S | 1.44% |
| Nc1ccccc1C(=O)NCC1CCCO1 (centres undefined) | -4.47% |
| Cc1ccc(/C=C/C(=O)OCC(=O)c2cc(C)c(C)cc2C)o1 | 1.01% |
| O=C(O)CN1CCN(C(c2ccccc2)c2ccccc2)CC1 | 1.06% |
| O=C(Nc1ccccc1)Nc1ccc(Cl)c(Cl)c1 | 2.62% |
| Cc1nc(SCC(=O)NC(C)(C#N)C2CC2)c2c(C)c(C)sc2n1 (centres undefined) | -0.09% |
| N#CCSc1[nH]c(=O)c(-c2nc(-c3ccccc3)cs2)cc1C#N | 1.84% |
| C(=N\n1cnnc1)/c1ccc(OC2OCCOC2Oc2ccc(/C=N/n3cnnc3)cc2)cc1 (centres undefined) | 1.12% |
